Active and inactive are the calls of the source. The calls were made as follows: active = hit-call score of the fitted dose curve at least 0.9, where 1 is the maximum; inactive = score below 0.9.
Tests used:
[1] = read-out: Interleukin-1 alpha (IL1a), IL1A (gene 3552); test: BSK_KF3CT_IL1a: BioMAP Diversity Plus: KF3CT Assay for Interleukin-1 alpha (IL1a) Biomarker Activity (AID 2283070); details: primary human keratinocytes with fibroblasts; actives raise or lower the signal
In short: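 Human keratinocyte plus foreskin fibroblast primary co-culture, sampled 24 h after chemical dosing. IL-1a measured by ELISA; responses fitted bidirectionally against DMSO baseline (negative control), so gain or loss of signal both count.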

[2] = read-out: TIMP metallopeptidase inhibitor 2 (TIMP2), TIMP2 (gene 7077); test: BSK_KF3CT_TIMP2: BioMAP Diversity Plus: KF3CT Assay for TIMP metallopeptidase inhibitor 2 (TIMP2) Biomarker Activity (AID 2283071); details: primary human keratinocytes with fibroblasts; actives raise or lower the signal
In short: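 Keratinocyte–fibroblast co-culture, 24 h exposure; TIMP-2 ELISA, DMSO-normalised bidirectional fit. Parallel SRB (0.1%, TCA-fixed, 560 nm) total-protein staining gauges cytotoxicity.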

[3] = read-out: Transforming growth factor beta 1 (TGFb1), TGFB1 (gene 7040); test: BSK_KF3CT_TGFb1: BioMAP Diversity Plus: KF3CT Assay for Transforming growth factor beta 1 (TGFb1) Biomarker Activity (AID 2283072); details: primary human keratinocytes with fibroblasts; actives raise or lower the signal
In short: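 Signal changes in either direction, relative to DMSO, define activity here. TGF-b1 is read by ELISA from a human keratinocyte-fibroblast co-culture 24 h post-dose.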

[4] = read-out: C-C motif chemokine 2 (Homo sapiens) (UniProt P13500); test: BSK_KF3CT_MCP1: BioMAP Diversity Plus: KF3CT Assay for Monocyte Chemoattractant Protein 1 (MCP1/CCL2) Biomarker Activity (AID 2283073); details: primary human keratinocytes with fibroblasts; actives raise or lower the signal
In short: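 Keratinocytes and foreskin fibroblasts were co-cultured, dosed with chemical, and sampled 24 h later. MCP-1 was quantified by ELISA, and the endpoint was analyzed with bidirectional fitting using DMSO as negative control.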

[5] = read-out: Matrix Metallopeptidase 9 (MMP9), MMP9 (gene 4318); test: BSK_KF3CT_MMP9: BioMAP Diversity Plus: KF3CT Assay for Matrix Metallopeptidase 9 (MMP9) Biomarker Activity (AID 2283074); details: primary human keratinocytes with fibroblasts; actives raise or lower the signal
In short: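 Keratinocyte plus foreskin fibroblast human primary skin co-culture was dosed with chemical and MMP-9 was quantified by ELISA 24 h later. Bidirectional curve fitting used DMSO as negative control and activity baseline.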

[6] = read-out: urokinase plasminogen activator (uPA), PLAU (gene 5328); test: BSK_KF3CT_uPA: BioMAP Diversity Plus: KF3CT Assay for urokinase plasminogen activator (uPA) Biomarker Activity (AID 2283075); details: primary human keratinocytes with fibroblasts; actives raise or lower the signal
In short: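 Human keratinocyte plus foreskin fibroblast primary co-culture exposed to chemical for 24 h. uPA levels were quantified by ELISA, and activity was fitted bidirectionally against a DMSO negative-control baseline.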

[7] = read-out: E-selectin (Homo sapiens) (UniProt P16581); test: BSK_LPS_Eselectin: BioMAP Diversity Plus: LPS Assay for Eselectin Biomarker Activity (AID 2283077); details: primary human HUVEC with PBMC; actives raise or lower the signal
In short: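 Signal of E-selectin, detected by ELISA, served as the endpoint; cells were umbilical vein endothelium with PBMC, read 24 h after treatment. DMSO defined baseline, and both increases and decreases were fitted.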

[8] = read-out: Interleukin-8 (IL8), CXCL8 (gene 3576); test: BSK_LPS_IL8: BioMAP Diversity Plus: LPS Assay for Interleukin-8 (IL8) Biomarker Activity (AID 2283078); details: primary human HUVEC with PBMC; actives raise or lower the signal
In short: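 Endothelial cells and PBMC from human donors are co-cultured, treated with chemicals and LPS, then assayed for IL-8 by ELISA after 24 h. Parallel SRB staining (0.1% SRB after 10% TCA fixation, 560 nm) flags cytotoxicity.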

[9] = BSK_LPS_SRB: Viability Assessment in the BioMAP Diversity Plus: LPS Assay (AID 2283079); details: primary human HUVEC with PBMC;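 also: total protein by sulforhodamine B absorbance as a cytotoxicity measure; measured one day after compound addition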
In short: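 Overt cytotoxicity was gauged by sulforhodamine B total-protein staining in a primary human vascular endothelial and mononuclear cell co-culture 24 h post-dosing. Activity was fitted in both directions relative to DMSO.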

[10] = read-out: Interleukin-1 alpha (IL1a), IL1A (gene 3552); test: BSK_LPS_IL1a: BioMAP Diversity Plus: LPS Assay for Interleukin-1 alpha (IL1a) Biomarker Activity (AID 2283080); details: primary human HUVEC with PBMC; actives raise or lower the signal
In short: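 Measured: IL-1 alpha via ELISA at 24 h in LPS-activated human umbilical vein endothelium–PBMC co-culture. Baseline: DMSO, bidirectional fitting.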

[11] = read-out: Monocyte Chemoattractant Protein-1 (MCP1), CCL2 (gene 6347); test: BSK_LPS_MCP1: BioMAP Diversity Plus: LPS Assay for Monocyte Chemoattractant Protein-1 (MCP1) Biomarker Activity (AID 2283081); details: primary human HUVEC with PBMC; actives raise or lower the signal;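 as to AC50: secreted MCP-1 protein quantified by ELISA in culture supernatant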
In short: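 LPS-stimulated HUVEC/PBMC co-culture; chemical, 24 h; MCP-1 by ELISA; bidirectional fit vs DMSO; cytotoxicity via SRB (0.1% stain, 10% TCA fix, 560 nm) in parallel wells.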

[12] = BSK_LPS_PGE2: BioMAP Diversity Plus: LPS Assay for Prostaglandin E2 (PGE2) Biomarker Activity (AID 2283082); details: primary human HUVEC with PBMC; actives raise or lower the signal;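 as to AC50: secreted prostaglandin E2 measured by ELISA in LPS-stimulated co-culture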
In short: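 Endpoint derived from bidirectional curve fitting versus DMSO of ELISA-measured PGE2 in LPS-stimulated human primary vascular co-culture (HUVEC with PBMC) harvested at 24 h.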

[13] = read-out: Macrophage colony-stimulating factor (MCSF), CSF1 (gene 1435); test: BSK_LPS_MCSF: BioMAP Diversity Plus: LPS Assay for Macrophage colony-stimulating factor (MCSF) Biomarker Activity (AID 2283083); details: primary human HUVEC with PBMC; actives raise or lower the signal
In short: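 Compound is added to a human vascular primary co-culture of umbilical vein endothelium and blood mononuclear cells. After 24 h, M-CSF is quantified by ELISA. Signal changes are fitted in both directions against DMSO.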

[14] = read-out: Tissue Factor, F3 (gene 2152); test: BSK_LPS_TissueFactor: BioMAP Diversity Plus: LPS Assay for Tissue Factor Biomarker Activity (AID 2283084); details: primary human HUVEC with PBMC; actives raise or lower the signal
In short: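 In this co-culture system of umbilical vein endothelium with PBMC, stimulated with LPS, cell-surface CD142 is detected by ELISA at 24 h. Endpoint values derive from bidirectional fitting, DMSO serving as baseline.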

[15] = read-out: Tumor necrosis factor (Homo sapiens) (UniProt P01375); test: BSK_LPS_TNFa: BioMAP Diversity Plus: LPS Assay for Tumour Necrosis Factor alpha (TNFa) Biomarker Activity (AID 2283085); details: primary human HUVEC with PBMC; actives raise or lower the signal;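 as to AC50: TNFa protein level quantified by ELISA in the co-culture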
In short: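 Primary human vascular co-culture of HUVEC and PBMC; TNFa ELISA 24 h after treatment, analysed as increase or decrease relative to DMSO control.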

[16] = read-out: Vascular cell adhesion molecule 1 (VCAM1), VCAM1 (gene 7412); test: BSK_LPS_VCAM1: BioMAP Diversity Plus: LPS Assay for Vascular cell adhesion molecule 1 (VCAM1) Biomarker Activity (AID 2283086); details: primary human HUVEC with PBMC; actives raise or lower the signal
In short: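 Primary human vascular co-culture (umbilical vein endothelium plus PBMC) stimulated with LPS received chemical; 24 h later VCAM-1 was read by ELISA. Overt cytotoxicity was assessed by sulforhodamine B staining of parallel cultures at the same time point.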

[17] = read-out: CD38, CD38 (gene 952); test: BSK_SAg_CD38: BioMAP Diversity Plus: SAg Assay for CD38 Biomarker Activity (AID 2283087); details: primary human HUVEC with PBMC; actives raise or lower the signal
In short: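 Fluorescence ELISA of cell-surface CD38 served as the read-out, with either increase or decrease fitted against DMSO controls. Cells were a human umbilical vein endothelium plus PBMC co-culture under SEB/TSST-1 stimulation, measured 24 h after dosing.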

[18] = read-out: CD40, CD40 (gene 958); test: BSK_SAg_CD40: BioMAP Diversity Plus: SAg Assay for CD40 Biomarker Activity (AID 2283088); details: primary human HUVEC with PBMC; actives raise or lower the signal
In short: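 Fluorescence ELISA read-out of CD40 from umbilical vein endothelium plus peripheral blood mononuclear cells, sampled 24 h after dosing. Values come from bidirectional curve fitting with DMSO as baseline.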

[19] = read-out: CD69, CD69 (gene 969); test: BSK_SAg_CD69: BioMAP Diversity Plus: SAg Assay for CD69 Biomarker Activity (AID 2283089); details: primary human HUVEC with PBMC; actives raise or lower the signal;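 as to AC50: cell surface CD69 protein quantified by ELISA with fluorescence detection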
In short: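 Values derive from bidirectional fitting relative to DMSO vehicle. Cells: umbilical vein endothelium plus peripheral blood mononuclear cells, treated 24 h before fluorescent ELISA for CD69.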

[20] = read-out: CD40, CD40 (gene 958); test: BSK_LPS_CD40: BioMAP Diversity Plus: LPS Assay for CD40 Biomarker Activity (AID 2283076); details: primary human HUVEC with PBMC; actives raise or lower the signal
In short: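 CD40 signal, measured by ELISA, is fitted in both directions relative to DMSO vehicle. The system is an LPS-driven human vascular primary co-culture of endothelial cells and PBMC, sampled 24 h after compound addition.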

Measured: AC50

Tumor necrosis factor (Homo sapiens), sequence (P01375 whole entry, looked up): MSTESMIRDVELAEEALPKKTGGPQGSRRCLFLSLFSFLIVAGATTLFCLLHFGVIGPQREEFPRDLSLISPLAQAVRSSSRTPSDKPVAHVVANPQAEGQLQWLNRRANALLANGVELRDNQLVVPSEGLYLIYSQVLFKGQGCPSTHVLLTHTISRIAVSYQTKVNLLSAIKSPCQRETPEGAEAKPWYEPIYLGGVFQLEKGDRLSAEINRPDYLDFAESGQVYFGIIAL
E-selectin (Homo sapiens), sequence (P16581 whole entry, looked up): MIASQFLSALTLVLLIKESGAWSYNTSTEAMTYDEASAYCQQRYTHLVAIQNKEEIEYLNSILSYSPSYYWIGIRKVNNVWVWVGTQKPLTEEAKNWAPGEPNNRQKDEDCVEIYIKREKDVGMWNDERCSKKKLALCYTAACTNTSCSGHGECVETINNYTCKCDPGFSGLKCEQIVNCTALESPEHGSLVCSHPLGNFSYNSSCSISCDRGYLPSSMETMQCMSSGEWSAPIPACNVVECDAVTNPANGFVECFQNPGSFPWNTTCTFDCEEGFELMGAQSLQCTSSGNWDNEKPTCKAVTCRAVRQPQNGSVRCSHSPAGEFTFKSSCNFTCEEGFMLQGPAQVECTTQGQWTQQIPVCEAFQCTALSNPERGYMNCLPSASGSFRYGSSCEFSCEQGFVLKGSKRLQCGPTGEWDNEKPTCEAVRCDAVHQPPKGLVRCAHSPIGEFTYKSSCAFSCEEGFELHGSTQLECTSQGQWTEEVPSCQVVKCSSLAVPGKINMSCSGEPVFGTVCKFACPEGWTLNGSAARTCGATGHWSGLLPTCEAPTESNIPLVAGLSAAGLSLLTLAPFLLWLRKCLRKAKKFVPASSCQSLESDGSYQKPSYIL

COC(=O)c1ccccc1S(=O)(=O)NC(=O)Nc1nc(OC(F)F)cc(OC(F)F)n1
inactive: [1] | [2] | [3] | [4] | [5] | [6] | [7] | [8] | [9] | [10] | [11] | [12] | [13] | [14] | [16] | [17] | [18] | [19]
active: [15] 12 µM

CCC(C)OC(=O)N1CCCCC1CCO (centres undefined)
inactive: [1] | [2] | [3] | [4] | [5] | [6] | [7] | [8] | [9] | [10] | [11] | [12] | [13] | [14] | [15] | [16] | [17] | [18] | [19]

CC(=O)S[C@@H]1CC2=CC(=O)CC[C@]2(C)[C@H]2CC[C@@]3(C)[C@@H](CC[C@@]34CCC(=O)O4)[C@H]12
inactive: [2] | [3] | [4] | [5] | [6]
active: [1] 30.7 µM | [7] 22.5 µM | [8] 15.9 µM | [9] 20.9 µM | [10] 12.4 µM | [12] 15.6 µM | [13] 22 µM | [14] 20 µM | [15] 13.9 µM | [16] 29.7 µM | [17] 19.3 µM | [18] 20 µM | [19] 13.9 µM

OB(O)O
inactive: [1] | [2] | [3] | [4] | [5] | [6] | [7] | [8] | [9] | [10] | [11] | [12] | [13] | [14] | [15] | [16] | [17] | [18] | [19]

CC(=O)[C@H]1CC[C@H]2[C@@H]3CCC4=CC(=O)CC[C@]4(C)[C@H]3CC[C@]12C
active: [7] 25.3 µM | [8] 20 µM | [9] 8 µM | [11] 25 µM | [17] 25.7 µM | [18] 20 µM
inactive: [2] | [4] | [5] | [6] | [10] | [12] | [13] | [14] | [15] | [16]

C[C@]12C[C@H](O)[C@H]3[C@@H](CCC4=CC(=O)CC[C@@]43C)[C@@H]1CC[C@@H]2C(=O)CO
inactive: [2] | [3] | [4] | [5] | [6] | [20] | [7] | [8] | [9] | [10] | [11] | [12] | [14] | [15] | [16] | [17] | [18] | [19]

From PubChem BioAssay (EPA / NIEHS)
